The entries come from a sample that favours hits as a whole.
Cycloheximide cs = counter-screen for Shiga toxin inhibitors: cycloheximide protein synthesis inhibition | max response, % | cell reporter, cycloheximide protein synthesis inhibition counterscreen | 300,000 compounds, 12% hits; in the data active means max response mostly above about 13%, no sharp cut-off; inactive means mostly below about 14%; further: read at 38.3 µM for the half of the compounds with a filed dose; 0% is about no effect
Giardia FBPA inh = blocks Giardia fructose-bisphosphate aldolase activity; A8B2U2; purified Giardia FBPA; Potency, µM (titrated, usually from 59.6 µM), inactives show at the highest dose activity, negative = inhibition, actives largely listed as inhibitors; 290,000 compounds, 0.71% hits; further: potency means the concentration at half of the fitted maximal effect; on the % scale 0 is the no-effect control and ±100 the full control effect; nearly all actives have a fitted effect of over 55% in size
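40 nM FBPA preincubated 10 min at RT with compound (up to 57.5 uM final), then substrate plus GAPDH/TPI/NAD/arsenate coupling and diaphorase/resazurin added. Fluorescence read after 20 min at RT, 525/598 nm.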
TbPYK inhibitor = blocks Trypanosoma brucei pyruvate kinase. AID 624173. TbPYK enzyme, Kinase-Glo Plus ATP luminescence, 45 min. Potency, µM (highest dose often 76.8 µM), for the others: top-dose activity, negative = inhibition, usual class: inhibitors. 410,000 compounds, 0.12% hits; further: potency means the concentration at half of the fitted maximal effect; on the % scale 0 is the no-effect control and ±100 the full control effect; nearly all actives have a fitted effect of over 50% in size
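TbPYK + substrate in 50 mM TEA pH 7.2, 100 mM KCl, 10 mM MgCl2, 0.05% BSA, 0.01% Tween-20; cpd pinned; ADP 130 uM final; 45 min RT; Kinase-Glo Plus 10 min; luminescence endpoint.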
LmPK inh = inhibitors of Leishmania mexicana pyruvate kinase. purified LmPK, Kinase-Glo ATP luminescence, 1 h. Potency, µM (titrated, usually from 57.5 µM), without a hit: at the highest dose activity change, negative = inhibition, usual class: inhibitors. 290,000 compounds, 0.37% hits; further: potency means the concentration at half of the fitted maximal effect; on the % scale 0 is the no-effect control and ±100 the full control effect
Target sequence (Q27686 whole entry, looked up): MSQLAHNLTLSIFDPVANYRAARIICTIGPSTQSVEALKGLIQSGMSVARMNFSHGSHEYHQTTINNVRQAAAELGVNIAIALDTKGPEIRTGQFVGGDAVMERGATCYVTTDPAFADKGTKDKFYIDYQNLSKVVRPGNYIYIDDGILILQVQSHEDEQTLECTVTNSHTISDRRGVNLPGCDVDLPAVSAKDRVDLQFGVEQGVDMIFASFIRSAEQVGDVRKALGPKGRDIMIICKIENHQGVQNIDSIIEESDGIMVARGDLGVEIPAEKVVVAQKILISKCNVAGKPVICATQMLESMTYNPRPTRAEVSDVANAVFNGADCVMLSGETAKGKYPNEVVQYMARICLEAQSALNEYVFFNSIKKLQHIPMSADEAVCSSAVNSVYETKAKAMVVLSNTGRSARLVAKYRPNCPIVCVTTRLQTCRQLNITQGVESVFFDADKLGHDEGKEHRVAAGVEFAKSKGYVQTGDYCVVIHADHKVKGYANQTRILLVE
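ATP generated from ADP (0.1 mM) and PEP (0.5 mM) by 0.1 nM LmPK over 1 h at room temperature (pH 7.2 imidazole buffer) was detected by coupled luciferase luminescence. Values were normalized to uninhibited and no-enzyme wells.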
Shiga inhibitor = blocks Shiga toxin action in Vero cells; Vero cells, Shiga toxin protein synthesis inhibition reporter; inhibition, % at 38.7 µM; 290,000 compounds, 9.2% hits; in the data active means inhibition mostly above about 28%, no sharp cut-off; inactive means mostly below about 43%; further: 0% is about no effect
RE007 growth inh = less growth of the S. pombe RE007 Vpr strain | Potency, µM (top dose mostly 92.2 µM), for inactives: top-dose activity change, negative = less growth, usual class: inhibitors | S. pombe RE007 Vpr strain, BacTiter-Glo ATP luminescence, 24 h | AID 651644 | 360,000 compounds, 0.21% hits; active means well fitted falling curve with a large enough effect; inconclusive means small, poorly fitted or top-dose-only effect; inactive means no such curve, though single readings can be large or run the other way; further: potency means the concentration at half of the fitted maximal effect; on the % scale 0 is the no-effect control and ±100 the full control effect; nearly all actives have a fitted effect of over 50% in size
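Fission yeast RE007 carrying one integrated HIV-1 vpr copy, seeded at OD 0.01 in PMG+AL medium with 23 nL pinned compound. Grown 24 h at 30 degrees; viability read by BacTiter-Glo luminescence after 5 min.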
The depositor's hits bear a star; ? = inconclusive; . = not tested or not shown; [ ] = another dose, or the depositor's remark. Unless noted, the call rests on the fitted dose curve; in most records, active means well fitted curve in the direction sought with a large enough effect; inconclusive means small, poorly fitted or top-dose-only effect, or another doubt; inactive means no such curve, though single readings can be large; an effect the other way counts as inactive or inconclusive.

SMILES	Cycloheximide cs	Giardia FBPA inh	TbPYK inhibitor	LmPK inh	Shiga inhibitor	RE007 growth inh
CN(c1ccccc1)S(=O)(=O)c1ccc(C(=O)Nc2nccs2)cc1	-1	-7%	0%	1%	-8	1%
O=C(Nc1nc2ccc(S(=O)(=O)N3CCCC3)cc2s1)c1cccs1	2	6%	-26%	?	-2	1%
COc1cccc(CC(=O)OCC(=O)NNC(=O)c2ccc(Br)cc2)c1	.	.	3%	.	.	-23%
COc1ccc(N2C(=O)CC(N3CCC(O)(c4cccc(C(F)(F)F)c4)CC3)C2=O)cc1 (stereo unspecified)	5	13%	4%	1%	21	32µM*
C[C@@H]1CN([C@@H](C)CO)C(=O)c2cc(Br)cnc2O[C@H]1CN(C)C(=O)Nc1ccc2c(c1)OCO2	.	.	1%	.	.	-24%
COc1ccc(S(=O)(=O)N2Cc3ccccc3CC2C(=O)Nc2ccc(C)cc2)cc1OC (stereo unspecified)	.	.	2%	.	.	.
O=C(N/N=C/c1ccc(OC(=O)c2ccccc2)cc1)c1cccc(O)c1	33	4%	7%	6%	39	12%
CCOC(=O)Cc1ccc(NC(=O)NCc2ccc3c(c2)CCN3C(=O)CC)cc1	.	.	-4%	.	.	.
Cc1oc(CC(C)C)cc1C(=O)Nc1ccc(C(=O)O)cc1	57*	5%	-10%	0%	43	1%
CCc1ccc(NC(=O)CCS(=O)(=O)c2ccc3c(c2)oc(=O)n3C)cc1	.	.	-1%	.	.	.
COc1cc2c(cc1NC(=O)c1cccc(F)c1)CCCC2	36*	-5%	-4%	2%	67*	.
Cc1cc(-n2c(C)cc(C(=O)CN3C(=O)C(=O)N(C)C3=O)c2C)no1	.	.	2%	.	.	20%
C/C(=N/NC(=O)c1cccc(N2CCCC2=O)c1)c1ccncc1	48*	1%	2%	0%	55*	9%
NC1=NC[C@H](Cc2ccc(O)cc2)N1CCc1cc(C(F)(F)F)cc(C(F)(F)F)c1	19*	12%	-1%	4%	16	-5%
C=C(C)C1Cc2c(ccc3c2OC2COc4cc(OC)c(OC)cc4C2C3=O)O1 (stereo unspecified)	.	-18%	.	.	.	.
CN(C)CCN(C(=O)c1ccc(S(=O)(=O)N(C)c2ccccc2)cc1)c1nc2ccc(Cl)cc2s1	34*	.	3%	-7%	64*	-6%
Cc1ccc(-n2nc(C(=O)Nc3ccc(Br)cc3C)c(=O)n(C)c2=O)cc1	.	.	-4%	.	.	.
O=C1c2ccccc2C(=O)c2c(O)c(O)cc(O)c21	.	?	-12%	.	.	?
O=C(Nc1ccc2ccccc2c1)c1cccc2ccccc12	.	.	1%	.	.	-12%
O=C(Cc1ccc(Cl)cc1)Nc1ccc(NC(=O)c2cccs2)cc1	-5	-2%	2%	3%	-4	-2%
CC(C)CN(/C=N/c1sc2c(c1C#N)CCCCC2)CC(C)C	-2	-1%	-4%	2%	-4	.
O=C(COc1ccccc1)Nc1nc2cc3c(cc2s1)OCO3	.	.	2%	.	.	-11%
COc1ccc(CSc2nnc(N)s2)cc1F	43*	3%	8%	1%	86*	37%
S=C(Nc1cccc2ccccc12)Nc1cccc2ccccc12	.	.	-13%	.	.	-1%
COc1ccc(/C(N)=N/OC(=O)CN(C)S(=O)(=O)c2ccccc2)cc1	14	-4%	-10%	-1%	41	3%
SMILES	Cycloheximide cs	Giardia FBPA inh	TbPYK inhibitor	LmPK inh	Shiga inhibitor	RE007 growth inh
Cn1cccc([N+](=O)[O-])c1=O	.	.	-6%	.	.	-7%
CCOc1ccccc1N(CC(=O)Nc1cccc2ccccc12)S(C)(=O)=O	1	-6%	-1%	3%	-5	13%
O=C(c1cc(-c2ccc(F)cc2)on1)N1CCOCC1	27*	8%	-1%	-3%	45	1%
O=[N+]([O-])c1nn(-c2ccc3c(c2)OCCO3)n(O)c1=NC1CCCCCC1	32*	-11%	4%	3%	84*	2%
CC(Sc1nnc2ccccn12)C(N)=O (stereo unspecified)	0	4%	-4%	-1%	-3	18%
Cc1ccc(-c2cc(-c3ccccc3)nc(Cl)n2)cc1	46*	-1%	0%	-7%	128*	-5%
CCOC(=O)C[C@@H]1OC[C@H](CO)N1S(=O)(=O)c1ccc(C)cc1	.	.	.	.	.	-19%
COc1ccc(-c2csc(=Nc3c(C)n(C)n(-c4ccccc4)c3=O)n2C(C)(C)C)cc1	0	13%	-17%	0%	4	5%
CCOC(=O)C1=C[C@@H](C2CCCCC2)N(S(=O)(=O)c2ccc([N+](=O)[O-])cc2)[C@H]1c1ccccc1	.	.	0%	.	.	-7%
O=C(Nc1cccc2cccnc12)c1ccccc1Cl	.	.	5%	.	.	-14%
Cc1ccc(NC(=O)C(=O)c2ccc(C)cc2)cc1	57*	-2%	-1%	-5%	67	-12%
Cc1ccc(NC(=O)CSc2ncc3ccccn23)cc1C	39*	-27%	-2%	1%	130*	-9%
CCOC(=O)[C@]12Cc3cc(Cl)ccc3[C@H]1N(C1CCCCC1)C(=O)c1cc(OC)ccc12	.	.	-1%	.	.	63µM*
COc1ccc2sc(NC(C)=O)nc2c1	34*	2%	-1%	-28%	64*	2%
O=C(O)c1ccc(N/N=C/c2cc(Br)cs2)cc1	25*	19%	4%	-2%	29	?
CC1CCN(C(=O)CSc2ccc(-c3ccc4c(c3)OCCO4)nn2)CC1	20*	.	-5%	-11%	35	-13%
Cc1nn(C)c(C(=O)NNC(=O)NC2CCCCC2)c1Cl	1	-1%	6%	-2%	-6	6%
CCN(CC)S(=O)(=O)c1ccc(Nc2nc3ccccc3n3nnnc23)cc1	32*	-2%	-28%	-8%	109*	-16%
CCc1nnc(NC(=O)c2ccc(OC)cc2OC)s1	38*	-6%	-7%	-7%	66*	-4%
Cc1ccc2c(c1)=C(c1sc(N(C)c3ccc(O)cc3)nc1O)C(=O)N=2	3	-4%	4%	3%	6	17%
COc1ccc(C2CC(c3ccccc3)=NN2C(=O)c2cccs2)cc1 (stereo unspecified)	73*	3%	10%	8%	75*	5%
COCc1cc(=O)n2[nH]c(-c3ccccc3)cc2n1	23*	-16%	0%	2%	30	8%
O=C(C1CC1)N1CCc2cc(Br)cc(S(=O)(=O)NCc3ccco3)c21	28*	-10%	-4%	6%	53*	22%
Cc1nn2cc(-c3ncc(C(F)(F)F)cc3Cl)cnc2c1Br	20	-1%	-7%	-2%	57*	21%
Cc1nn(-c2ccccc2)c2c1C(c1ccc(F)cc1F)C(C#N)=C(N)O2 (stereo unspecified)	-1	-3%	-2%	1%	-6	-15%
CC(=O)N1CCN(c2ccccc2NC(=O)Cc2ccc(Cl)cc2)CC1	-4	0%	-1%	-2%	7	2%

Source: PubChem (National Center for Advancing Translational Sciences (NCATS))
